From PubChem BioAssay AID1159580 (chemical genetic matrix, 2015)
Hit rate of the full screen: of about 5,500 compounds, about 2,000 (36%) were called active. Another 18% or so got no clear call; they are omitted. No stated cut-off is given here; in the data, active means normalized growth mostly below about 0.91 (no sharp cut-off); inconclusive means no clear call, values can overlap the other calls; inactive means mostly above about 0.92. The list shows a part of the results.

Test: chemical genetic growth profiling, strain panel (AID 1159580);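 further: tested at 20 µM; growth read once vehicle control cultures reached saturation at 30 °C; 1 = growth at the plate median or of vehicle wells; lower values mean less growth of the strain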
Conditions: growth OD

Measured: normalized growth

C=C1CCC2C(CC2(C)C)C(=C)CC/C1=N\O (centres undefined)
active: S. cerevisiae deletion strains, locus YKL009W, strain mrt4, hits give low values 0.879 | S. cerevisiae deletion strains, locus YKR001C, strain vps1, hits give low values 0.703 | S. cerevisiae deletion strains, locus YLR039C, strain RIC1, hits give low values 0.441 | S. cerevisiae deletion strains, locus YLR262C, strain YPT6, hits give low values 0.393 | S. cerevisiae deletion strains, locus YLR342W, strain FKS1 (second series), hits give low values 0.694 | S. cerevisiae deletion strains, locus YML032C, strain rad52, hits give low values 0.89 | S. cerevisiae deletion strains, locus YMR307W, strain GAS1, hits give low values 0.423 | S. cerevisiae deletion strains, locus YNL298W, strain CLA4, hits give low values 0.878 | S. cerevisiae deletion strains, locus YNL307C, strain MCK1, hits give low values 0.683 | S. cerevisiae deletion strains, locus YOR184W, strain ser1, hits give low values 0.697
inactive: S. cerevisiae deletion strains, locus YJL187C, strain SWE1, hits give low values 1.01 | S. cerevisiae deletion strains, locus YJR043C, strain POL32, hits give low values 0.905 | S. cerevisiae deletion strains, locus YJR075W, strain HOC1, hits give low values 0.894 | S. cerevisiae deletion strains, locus YKL068W, hits give low values 0.996 | S. cerevisiae deletion strains, locus YKL085W, strain MDH1 (second series), hits give low values 0.972 | S. cerevisiae deletion strains, locus YKL085W, strain MDH1, hits give low values 0.972 | S. cerevisiae deletion strains, locus YKL160W, strain elf1, hits give low values 1 | S. cerevisiae deletion strains, locus YKL190W, strain CNB1, hits give low values 1.01 | S. cerevisiae deletion strains, locus YKR026C, strain gcn3, hits give low values 0.998 | S. cerevisiae deletion strains, locus YKR091W, strain srl3, hits give low values 0.995 | S. cerevisiae deletion strains, locus YLL001W, strain dnm1, hits give low values 1.01 | S. cerevisiae deletion strains, locus YLL026W, hits give low values 0.999 | S. cerevisiae deletion strains, locus YLL041C, strain sdh2, hits give low values 0.994 | S. cerevisiae deletion strains, locus YLR027C, strain aat2, hits give low values 1 | S. cerevisiae deletion strains, locus YLR058C, strain SHM2, hits give low values 1.01 | S. cerevisiae deletion strains, locus YLR102C, strain apc9, hits give low values 1.01 | S. cerevisiae deletion strains, locus YLR221C, strain rsa3, hits give low values 0.983 | S. cerevisiae deletion strains, locus YLR258W, strain gsy2, hits give low values 1.01 | S. cerevisiae deletion strains, locus YLR262C, strain YPT6 (second series), hits give low values 0.966 | S. cerevisiae deletion strains, locus YLR268W, strain sec22, hits give low values 0.936 | S. cerevisiae deletion strains, locus YLR320W, strain mms22, hits give low values 0.984 | S. cerevisiae deletion strains, locus YLR330W, strain CHS5, hits give low values 1.01 | S. cerevisiae deletion strains, locus YLR342W, strain FKS1, hits give low values 1.01 | S. cerevisiae deletion strains, locus YLR357W, strain rsc2, hits give low values 1.03 | S. cerevisiae deletion strains, locus YLR370C, strain arc18, hits give low values 0.996 | S. cerevisiae deletion strains, locus YLR371W, strain rom2, hits give low values 0.994 | S. cerevisiae deletion strains, locus YLR384C, strain iki3, hits give low values 0.992 | S. cerevisiae deletion strains, locus YLR418C, strain cdc73, hits give low values 0.847 | S. cerevisiae deletion strains, locus YML016C, strain PPZ1, hits give low values 0.999 | S. cerevisiae deletion strains, locus YML120C, strain ndi1, hits give low values 1.01 | S. cerevisiae deletion strains, locus YML124C, strain tub3, hits give low values 0.99 | S. cerevisiae deletion strains, locus YMR058W, strain fet3, hits give low values 1.01 | S. cerevisiae deletion strains, locus YMR078C, strain ctf18, hits give low values 0.978 | S. cerevisiae deletion strains, locus YMR125W, strain sto1, hits give low values 1.03 | S. cerevisiae deletion strains, locus YMR129W, hits give low values 1 | S. cerevisiae deletion strains, locus YMR205C, strain PFK2, hits give low values 0.992 | S. cerevisiae deletion strains, locus YMR223W, strain ubp8, hits give low values 0.906 | S. cerevisiae deletion strains, locus YMR231W, strain pep5, hits give low values 0.997 | S. cerevisiae deletion strains, locus YMR263W, strain SAP30, hits give low values 0.962 | S. cerevisiae deletion strains, locus YNL067W, strain RPL9B, hits give low values 0.942 | S. cerevisiae deletion strains, locus YNL071W, strain lat1, hits give low values 1 | S. cerevisiae deletion strains, locus YNL128W, strain TEP1, hits give low values 0.964 | S. cerevisiae deletion strains, locus YNL153C, strain GIM3, hits give low values 0.972 | S. cerevisiae deletion strains, locus YNL209W, strain ssb2, hits give low values 1 | S. cerevisiae deletion strains, locus YNL233W, strain BNI4, hits give low values 0.892 | S. cerevisiae deletion strains, locus YNL248C, strain rpa49, hits give low values 1 | S. cerevisiae deletion strains, locus YNL250W, strain rad50, hits give low values 0.991 | S. cerevisiae deletion strains, locus YNL271C, strain bni1, hits give low values 0.969 | S. cerevisiae deletion strains, locus YNL322C, strain KRE1 (second series), hits give low values 0.983 | S. cerevisiae deletion strains, locus YNL322C, strain KRE1, hits give low values 0.988 | S. cerevisiae deletion strains, locus YNR049C, strain mso1, hits give low values 0.997 | S. cerevisiae deletion strains, locus YNR052C, strain pop2, hits give low values 0.944 | S. cerevisiae deletion strains, locus YOL006C, strain TOP1, hits give low values 0.725 | S. cerevisiae deletion strains, locus YOL012C, strain htz1 1.35 | S. cerevisiae deletion strains, locus YOL147C, strain pex11, hits give low values 0.983 | S. cerevisiae deletion strains, locus YOR001W, strain rrp6, hits give low values 0.985 | S. cerevisiae deletion strains, locus YOR061W, strain CKA2, hits give low values 0.997 | S. cerevisiae deletion strains, locus YOR069W, strain VPS5, hits give low values 1.01 | S. cerevisiae deletion strains, locus YOR070C, strain gyp1, hits give low values 0.991 | S. cerevisiae deletion strains, locus YOR080W, strain dia2, hits give low values 1.01 | S. cerevisiae deletion strains, locus YOR083W, strain WHI5, hits give low values 0.989 | S. cerevisiae deletion strains, locus YOR106W, strain vam3, hits give low values 1 | S. cerevisiae deletion strains, locus YOR136W, strain idh2, hits give low values 0.972 | S. cerevisiae deletion strains, locus YOR144C, strain elg1, hits give low values 0.976 | S. cerevisiae deletion strains, locus YOR265W, strain rbl2, hits give low values 0.993 | S. cerevisiae deletion strains, locus YOR270C, strain vph1, hits give low values 0.987 | S. cerevisiae deletion strains, locus YOR290C, strain snf2, hits give low values 0.972 | S. cerevisiae deletion strains, locus YOR316C, strain cot1, hits give low values 1 | S. cerevisiae deletion strains, locus YPL051W, strain arl3, hits give low values 1.03 | S. cerevisiae deletion strains, locus YPL055C, strain LGE1, hits give low values 0.844 | S. cerevisiae deletion strains, locus YPL078C, strain atp4, hits give low values 1 | S. cerevisiae deletion strains, locus YPL106C, strain sse1, hits give low values 1.05 | S. cerevisiae deletion strains, locus YPL240C, strain hsp82, hits give low values 1 | S. cerevisiae deletion strains, locus YPR119W, strain clb2, hits give low values 0.983 | S. cerevisiae deletion strains, locus YPR141C, strain kar3, hits give low values 1.01 | S. cerevisiae deletion strains, locus YPR163C, strain tif3, hits give low values 0.996 | S. cerevisiae deletion strains, locus YPR167C, strain met16, hits give low values 0.993 | S. cerevisiae deletion strains, strain wtn01, hits give low values 0.915 | S. cerevisiae strains, strain wild type, hits give low values 0.982
